Molecules are shown by their SMILES. The source made the active and inactive calls.

The source of these data is PubChem BioAssay.

Assay [1] can be described thus: small molecules captured by biotinylated probe aFSTL3 – biochemical, small-molecule microarray, fluorescence 635/667, stem cell growth factor project, primary screen (AID 1064).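 Further: measures binding of the biotinylated anti-FSTL3 antibody to printed compounds.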 To be noted: higher = more signal.
A short description of assay [2]: binders from COS7 lysate, DM2A8 probe, primary screen, torsin A project, cell lysate, small-molecule microarray, fluorescence 635/667 (AID 1065). To be noted: higher = more signal, COS7 lysate expressing mutant human TOR1A.
Assay [3] is described as follows: small molecules captured by biotinylated probe aFGF2 – biochemical, small-molecule microarray, fluorescence 635/667, stem cell growth factor project, primary screen (AID 1067).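 Further: measures binding of biotinylated aFGF2 protein to printed compounds on slides; z-score merges feature fluorescence and signal-to-noise across triplicate slides.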 Particulars: higher = more signal.
Assay [4] can be described thus: small molecules captured by biotinylated probe aFGF10 – biochemical, small-molecule microarray, fluorescence 635/667, stem cell growth factor project, primary screen (AID 1071).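 Further: score merges 667 nm spot intensity and signal to noise from triplicate slides.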 To be noted: higher = more signal.
Assay [5] addresses Neurogenic locus notch homolog protein 2 (Homo sapiens) (UniProt Q04721). Nature of the assay: small molecules binding Notch2 protein – biochemical, small-molecule microarray, 635 nm fluorescence, stem cell growth factors, primary screen (AID 1073). To be noted: higher = more signal.
Assay [6] concerns the target Pro-neuregulin-1, membrane-bound isoform (Homo sapiens) (UniProt Q02297). Nature of the assay: small molecules binding neuregulin-1 protein – biochemical, small-molecule microarray, fluorescence 635/667, psychiatric disease protein project, primary screen (AID 1075).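 Further: score combines 667 nm spot fluorescence with signal to noise.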 Particulars: NRG1 binding, 635 nm fluorescence, higher = more signal.
Assay [7] relates to Neuregulin-1 EGF-like domain. Nature of the assay: small molecules binding NRG1 EGF domain – biochemical, small-molecule microarray, 635 nm fluorescence, primary screen (AID 1081).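 Further: binding of the protein to compounds printed on small-molecule microarray slides.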 Particulars: higher = more signal.
A short description of assay [8]: FRG1 expression reporter modulators in myotubes – cell-based, C2C12 myotubes, firefly/Renilla luciferase, luminescence, FRG1 inhibition for FSHD, primary screen (AID 1084). To be noted: FRG1 promoter luciferase, higher = more signal, called active from +8 up or from −8 down.
Assay [9] is described as follows: small molecules captured by biotinylated probe aFST – biochemical, small-molecule microarray, fluorescence 635/667, stem cell growth factor project, primary screen (AID 1086).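 Further: score merges 667 nm fluorescence with signal-to-noise of each printed compound spot.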 To be noted: higher = more signal.
The nature of assay [10]: binders of probe aHhip on microarray, primary screen, stem cell growth factor project, biochemical, small-molecule microarray, fluorescence 635/667 (AID 1087).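 Further: score merges spot fluorescence at 667nm with spot signal to noise ratio.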 Particulars: higher = more signal.
Assay [11] concerns PRMT1 (protein arginine N-methyltransferase 1). As to the kind of experiment: small molecules binding arginine methyltransferase PRMT1 – biochemical, small-molecule microarray, 635 nm fluorescence, primary screen (AID 1088).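 Further: binding of Prmt1 protein to compounds spotted on small-molecule microarray slides.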 Particulars: higher = more signal.
Assay [12] can be described thus: growth effects on S. cerevisiae YJM789 – YJM789 clinical isolate, OD600, 24 h, basal, primary screen (AID 1089).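 Further: growth of clinical yeast isolate S. cerevisiae YJM 789 seeded 1000 cells per well; test concentration not given here.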 To be noted: higher = more signal, called active from +8 up or from −8 down.
A short description of assay [13]: S. pombe growth modifiers, basal conditions – strain 972, OD600, 24 h, no modulator, primary screen (AID 1090).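 Further: basal condition with compound alone and no growth modifier present; test concentration not given here.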 To be noted: S. pombe 972 growth, higher = more signal, called active from +8 up or from −8 down.
Assay [14] in a line: budding yeast growth modifiers under rapamycin – strain BY4716, OD600, 96 h, primary screen (AID 1091). Further: test concentration not given here. To be noted: S. cerevisiae BY4716 + rapamycin, higher = more signal, called active from +8 up or from −8 down.
In assay [15] the target is Torsin-1A-interacting protein 2 (Homo sapiens) (UniProt Q8NFQ8). As to the kind of experiment: small molecules binding lysate-expressed LULL1 – cell lysate, human LULL1 lysate, 635/667 nm fluorescence, primary screen (AID 1092).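 Further: probe is lysate of COS7 cells overexpressing human LULL1; score merges per-feature 667 nm fluorescence with signal-to-noise.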 Particulars: small-molecule microarray, hLULL1 lysate binding, 635 nm fluorescence; higher = more signal.
The nature of assay [16]: optical density change of DRC41 E. coli – strain DRC41, OD650, 24 h, E. coli filamentation project, primary screen (AID 1093).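 Further: MC1000 strain lacking acrAB efflux and sulA so SOS filamentation is blocked; test concentration not given here.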 Particulars: E. coli DRC41 growth, higher = more signal, called active from +8 up or from −8 down.
Assay [17] in a line: probe aLefty2 binding to arrayed compounds – biochemical, biotinylated probe, 635/667 nm fluorescence, primary screen (AID 1094).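 Further: score merges spot fluorescence near 667 nm with spot signal-to-noise ratio.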 To be noted: small-molecule microarray, higher = more signal.
Assay [18] has as its system Noggin (protein binding on small-molecule microarray). Nature of the assay: small molecules binding Noggin protein – biochemical, 635/667 nm fluorescence, primary screen (AID 1095).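 Further: score merges 667 nm feature fluorescence with signal to noise over triplicate slides.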 To be noted: 635 nm fluorescence, higher = more signal.
Assay [19] concerns the target Neurogenic locus notch homolog protein 3 (Homo sapiens) (UniProt Q9UM47). Nature of the assay: small molecules binding NOTCH3 protein – biochemical, 635/667 nm fluorescence, primary screen (AID 1096). To be noted: small-molecule microarray, 635 nm fluorescence, higher = more signal.
The nature of assay [20]: probe aEGFR binding to arrayed compounds – biochemical, biotinylated probe, 635/667 nm fluorescence, primary screen (AID 1097).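 Further: probe is a biotinylated anti-EGFR antibody binding compounds printed on slides; score combines fluorescence near 667 nm and signal to noise of each spot.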 Particulars: small-molecule microarray, higher = more signal.

Chain of Pro-neuregulin-1, membrane-bound isoform (Homo sapiens) (Q02297 whole entry, looked up, the tested form may be a part, canonical isoform): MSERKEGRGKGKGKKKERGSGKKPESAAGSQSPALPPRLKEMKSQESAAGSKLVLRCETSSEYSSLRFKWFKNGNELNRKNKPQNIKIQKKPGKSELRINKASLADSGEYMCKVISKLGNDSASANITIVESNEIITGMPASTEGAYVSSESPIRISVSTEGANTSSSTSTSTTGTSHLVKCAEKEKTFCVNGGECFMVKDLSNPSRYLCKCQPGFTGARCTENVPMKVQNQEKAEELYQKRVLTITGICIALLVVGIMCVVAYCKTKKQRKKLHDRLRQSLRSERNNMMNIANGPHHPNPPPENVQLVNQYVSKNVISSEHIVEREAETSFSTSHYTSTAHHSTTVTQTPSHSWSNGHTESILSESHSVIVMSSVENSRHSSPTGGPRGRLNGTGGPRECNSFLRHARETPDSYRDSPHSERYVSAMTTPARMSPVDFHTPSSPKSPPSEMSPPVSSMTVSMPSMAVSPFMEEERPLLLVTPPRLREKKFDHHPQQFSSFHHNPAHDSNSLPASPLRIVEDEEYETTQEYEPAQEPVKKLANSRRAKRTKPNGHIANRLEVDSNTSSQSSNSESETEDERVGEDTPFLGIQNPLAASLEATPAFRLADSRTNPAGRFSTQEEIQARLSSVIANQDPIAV
Chain of Neurogenic locus notch homolog protein 3 (Homo sapiens) (Q9UM47 whole entry, looked up): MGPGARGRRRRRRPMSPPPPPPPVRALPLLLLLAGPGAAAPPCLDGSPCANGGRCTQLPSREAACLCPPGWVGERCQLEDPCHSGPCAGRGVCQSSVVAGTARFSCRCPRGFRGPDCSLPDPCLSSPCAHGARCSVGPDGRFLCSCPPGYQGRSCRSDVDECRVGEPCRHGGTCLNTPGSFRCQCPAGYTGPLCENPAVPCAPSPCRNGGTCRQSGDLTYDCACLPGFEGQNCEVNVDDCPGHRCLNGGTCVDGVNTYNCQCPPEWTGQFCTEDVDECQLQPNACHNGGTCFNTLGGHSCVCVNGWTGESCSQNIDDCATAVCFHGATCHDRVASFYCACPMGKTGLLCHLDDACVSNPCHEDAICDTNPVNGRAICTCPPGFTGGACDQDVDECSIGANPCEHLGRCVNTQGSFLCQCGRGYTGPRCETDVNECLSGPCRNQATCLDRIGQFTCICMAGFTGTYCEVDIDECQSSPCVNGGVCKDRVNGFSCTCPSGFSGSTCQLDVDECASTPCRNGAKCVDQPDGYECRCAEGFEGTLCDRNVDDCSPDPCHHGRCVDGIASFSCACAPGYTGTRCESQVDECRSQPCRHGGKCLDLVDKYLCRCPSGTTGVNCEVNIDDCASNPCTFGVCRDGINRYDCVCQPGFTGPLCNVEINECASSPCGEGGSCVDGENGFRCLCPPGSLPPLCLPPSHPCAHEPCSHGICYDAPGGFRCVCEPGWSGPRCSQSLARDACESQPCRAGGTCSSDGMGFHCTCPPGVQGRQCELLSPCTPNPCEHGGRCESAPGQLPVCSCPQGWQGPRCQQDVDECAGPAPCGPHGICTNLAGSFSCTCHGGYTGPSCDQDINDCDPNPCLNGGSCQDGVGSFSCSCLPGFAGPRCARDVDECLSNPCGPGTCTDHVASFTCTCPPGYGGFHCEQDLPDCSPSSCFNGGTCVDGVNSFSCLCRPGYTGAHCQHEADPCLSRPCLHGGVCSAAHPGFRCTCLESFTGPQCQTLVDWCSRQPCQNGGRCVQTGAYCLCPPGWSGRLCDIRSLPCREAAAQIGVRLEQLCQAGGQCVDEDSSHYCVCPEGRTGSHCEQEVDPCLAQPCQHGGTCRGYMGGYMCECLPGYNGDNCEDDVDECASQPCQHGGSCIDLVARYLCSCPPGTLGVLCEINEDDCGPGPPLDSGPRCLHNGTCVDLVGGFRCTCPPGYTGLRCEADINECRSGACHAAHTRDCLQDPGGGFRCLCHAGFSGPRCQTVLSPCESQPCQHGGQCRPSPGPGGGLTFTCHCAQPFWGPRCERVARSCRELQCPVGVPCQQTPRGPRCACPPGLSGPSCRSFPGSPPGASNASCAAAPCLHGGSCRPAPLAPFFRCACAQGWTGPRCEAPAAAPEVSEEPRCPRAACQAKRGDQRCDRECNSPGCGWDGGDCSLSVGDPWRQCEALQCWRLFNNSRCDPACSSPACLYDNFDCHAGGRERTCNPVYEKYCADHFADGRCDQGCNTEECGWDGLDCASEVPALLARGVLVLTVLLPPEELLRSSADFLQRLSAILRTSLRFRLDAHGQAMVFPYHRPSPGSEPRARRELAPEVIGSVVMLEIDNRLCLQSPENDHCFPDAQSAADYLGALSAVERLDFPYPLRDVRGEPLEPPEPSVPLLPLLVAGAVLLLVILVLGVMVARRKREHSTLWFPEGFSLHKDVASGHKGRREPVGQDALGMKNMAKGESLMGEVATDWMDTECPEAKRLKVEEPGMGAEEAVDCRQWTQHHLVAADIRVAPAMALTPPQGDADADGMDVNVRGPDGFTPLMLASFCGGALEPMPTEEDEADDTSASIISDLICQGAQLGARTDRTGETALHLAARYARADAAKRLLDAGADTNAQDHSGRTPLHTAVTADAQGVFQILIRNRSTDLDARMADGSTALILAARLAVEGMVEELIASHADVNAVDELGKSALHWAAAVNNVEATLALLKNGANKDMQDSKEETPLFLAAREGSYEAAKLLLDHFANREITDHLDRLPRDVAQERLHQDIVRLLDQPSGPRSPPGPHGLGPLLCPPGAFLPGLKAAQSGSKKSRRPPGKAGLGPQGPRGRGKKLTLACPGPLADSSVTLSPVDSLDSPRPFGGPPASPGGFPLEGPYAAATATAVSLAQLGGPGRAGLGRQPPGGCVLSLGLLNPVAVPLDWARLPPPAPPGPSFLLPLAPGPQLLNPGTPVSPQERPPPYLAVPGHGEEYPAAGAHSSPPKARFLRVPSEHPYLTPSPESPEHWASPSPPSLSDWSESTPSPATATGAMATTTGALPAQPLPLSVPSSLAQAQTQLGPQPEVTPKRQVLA
Chain of Torsin-1A-interacting protein 2 (Homo sapiens) (Q8NFQ8 whole entry, looked up): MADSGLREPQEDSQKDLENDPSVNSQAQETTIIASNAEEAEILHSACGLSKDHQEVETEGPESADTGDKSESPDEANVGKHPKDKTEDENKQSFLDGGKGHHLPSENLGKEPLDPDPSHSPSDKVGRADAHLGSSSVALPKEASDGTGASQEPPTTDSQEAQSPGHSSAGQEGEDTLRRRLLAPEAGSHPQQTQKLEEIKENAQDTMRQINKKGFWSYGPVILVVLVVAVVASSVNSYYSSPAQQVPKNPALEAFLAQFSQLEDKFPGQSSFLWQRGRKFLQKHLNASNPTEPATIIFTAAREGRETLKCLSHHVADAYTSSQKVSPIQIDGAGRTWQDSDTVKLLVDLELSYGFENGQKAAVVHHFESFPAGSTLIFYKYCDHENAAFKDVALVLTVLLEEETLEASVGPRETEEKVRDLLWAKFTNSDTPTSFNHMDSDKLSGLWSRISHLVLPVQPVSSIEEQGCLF

For the molecule `CO[C@@H]1COC(=O)[C@H](C)NC(=O)CC=C[C@@H](C)[C@H](OC)COC(=O)[C@H](C)NC(=O)CC=C[C@H]1C`, the composite z-score in assay [1] is -0.348; in [2], 0.395; in [3], -0.112; in [4], 0.269; in [5], 0.208; in [6], -0.0025. For the same molecule, the composite z-score in assay [7] was 0.0912; in assay [9], 0.0054; in assay [10], -0.146; in [11], 0.0529; in [15], -0.391; in assay [17], -0.137. Besides, the composite z-score in assay [18] was 0.705; in [19], 0.546; in [20], -0.121. For the same molecule, the z-score in assay [8] was 0.0543 (inactive); in [12] it was 0.611 (inactive); in [13] it was -0.76 (inactive); in assay [14], 0.0943 (inactive); in [16], 0.485 (inactive).
As for `CO[C@H]1COC(=O)[C@@H](OCc2ccccc2)C=C[C@H](C)[C@@H](OC)COC(=O)[C@H](OCc2ccccc2)C=C[C@@H]1C`, the composite z-score was -0.617 in [1]; -0.144 in assay [2]; -0.136 in assay [3]; -0.205 in assay [4]; -0.893 in assay [5]; -0.93 in assay [6]. The composite z-score was -0.669 in [7]; -0.0171 in [9]; -0.353 in [10]; -0.374 in assay [11]; -0.233 in assay [15]; -0.462 in assay [17]. The composite z-score is 0.816 in assay [18], -0.472 in [19] and -0.188 in assay [20]. Besides, the z-score in [8] is -0.23 (inactive); in [12], -2.92 (inactive); in [13], -2.88 (inactive); in [14] it was -0.495 (inactive); in assay [16], -0.255 (inactive).
On to `O=C(NCc1ccccc1)[C@@]1(Cc2ccccc2)COC(c2ccc(OCCCO)cc2)=N1`, for which the composite z-score in assay [1] was 0.618; in assay [2], 0.0094; in assay [3], -0.255; in [4], 0.0532; in assay [5], 0.46; in assay [6], 1.51. The composite z-score is 1.19 in assay [7]; 0.792 in assay [9]; 0.113 in [10]; 1.41 in assay [11]; 3.11 in assay [15]; 0.188 in assay [17]. Besides, the composite z-score in assay [18] is -0.629; in assay [19], -0.0046; in [20], -0.054. The z-score was -3.27 (inactive) in assay [8]; 1.51 (inactive) in [12]; -1.24 (inactive) in assay [13]; 36.4 (active) in [14]; 0.624 (inactive) in [16].
On to `CCN1C(C)=C(C(=O)OC)[C@@H](c2ccccc2)N2C(=O)[C@@]3(C(=O)OC)O[C@@]12[C@@H]1C(=O)N(C)C(=O)[C@@H]13`, for which the composite z-score in assay [1] was -0.217; in [2], 0.139; in [3], -0.0125; in assay [4], 0.735; in [5], 0.949; in [6] it was 0.825. The composite z-score in assay [7] was 1.18; in assay [9], 0.264; in assay [10] it was -0.0994; in assay [11], 0.962; in [15], 1.44; in assay [17] it was -0.122. In addition, the composite z-score came out at 0.584 in assay [18], 0.333 in assay [19] and 0.0692 in assay [20]. Also, the z-score was -1.36 (inactive) in [8]; -0.444 (inactive) in assay [12]; -0.76 (inactive) in assay [13]; 1.74 (inactive) in assay [14]; -0.0517 (inactive) in assay [16].
In the case of `C=CC[C@]1(C(=O)O)N=C(c2ccc(OCCCO)cc2)O[C@H]1c1ccccc1N=[N+]=[N-]`, the composite z-score was 1.17 in assay [1]; -0.258 in [2]; -0.101 in assay [3]; 0.427 in [4]; -0.16 in assay [5]; 0.215 in assay [6]. Besides, the composite z-score in assay [7] was 0.686; in [9] it was 0.489; in assay [10] it was -0.403; in [11], -0.417; in assay [15], 2.62; in [17] it was 0.0313. In addition, the composite z-score in [18] was -0.491; in assay [19], -0.33; in assay [20] it was -0.0059. For the same molecule, the z-score is 4.6 (inactive) in assay [8]; 0.942 (inactive) in assay [12]; -0.155 (inactive) in [13]; -0.336 (inactive) in [14]; 1.32 (inactive) in assay [16].
